Measured values reported in PubChem BioAssay AID1159580 (chemical genetic matrix, 2015).
Hit rate of the full screen: of about 5,500 compounds, about 2,000 (36%) were called active. About 18% were inconclusive and are not listed. Rule as the data show it: active = normalized growth mostly below about 0.91 (no sharp cut-off); inconclusive = no clear call, values can overlap the other calls; inactive = mostly above about 0.92. The list shows a part of the results.

Assay: chemical genetic growth profiling, strain panel (AID 1159580);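 also: tested at 20 µM; growth read once vehicle control cultures reached saturation at 30 °C; 1 = growth at the plate median or of vehicle wells; lower values mean less growth of the strain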
Settings: S. cerevisiae deletion strains, growth OD
[1] = locus YAR019C, strain CDC15, stronger effect = lower value
[2] = locus YBL105C, strain PKC1, stronger effect = lower value
[3] = locus YBR135W, strain CKS1, stronger effect = lower value
[4] = locus YBR136W, strain MEC1, stronger effect = lower value
[5] = locus YBR160W, strain CDC28, stronger effect = lower value
[6] = locus YDL017W, strain CDC7, stronger effect = lower value
[7] = locus YDL028C, strain MPS1, stronger effect = lower value
[8] = locus YDL101C, strain DUN1, stronger effect = lower value
[9] = locus YDL108W, strain KIN28, stronger effect = lower value
[10] = locus YDL132W, strain cdc53, stronger effect = lower value
[11] = locus YDL214C, strain PRR2, stronger effect = lower value
[12] = locus YDR052C, strain DBF4, stronger effect = lower value
[13] = locus YDR054C, strain cdc34, stronger effect = lower value
[14] = locus YDR226W, strain ADK1, stronger effect = lower value
[15] = locus YDR477W, strain SNF1, stronger effect = lower value
[16] = locus YER123W, strain YCK3, stronger effect = lower value
[17] = locus YER133W, strain GLC7, stronger effect = lower value
[18] = locus YFL009W, strain cdc4, stronger effect = lower value
[19] = locus YFL029C, strain CAK1, stronger effect = lower value
[20] = locus YFR003C, strain YPI1, stronger effect = lower value
[21] = locus YFR019W, strain FAB1, stronger effect = lower value
[22] = locus YFR028C, strain CDC14, stronger effect = lower value
[23] = locus YGR040W, strain KSS1, stronger effect = lower value
[24] = locus YGR052W, strain FMP48, stronger effect = lower value
[25] = locus YGR092W, strain DBF2, stronger effect = lower value
[26] = locus YHR030C, strain SLT2, stronger effect = lower value
[27] = locus YHR079C, strain IRE1, stronger effect = lower value
[28] = locus YHR082C, strain KSP1, stronger effect = lower value
[29] = locus YHR205W, strain SCH9, stronger effect = lower value
[30] = locus YIL147C, strain SLN1, stronger effect = lower value
[31] = locus YJL095W, strain BCK1, stronger effect = lower value
[32] = locus YJL128C, strain PBS2, stronger effect = lower value
[33] = locus YJL157C, strain FAR1, stronger effect = lower value
[34] = locus YJR016C, strain ILV3, stronger effect = lower value
[35] = locus YJR066W, strain TOR1 (second series), stronger effect = lower value
[36] = locus YJR066W, strain TOR1, stronger effect = lower value
[37] = locus YKL048C, strain ELM1, stronger effect = lower value
[38] = locus YKL067W, strain YNK1, stronger effect = lower value
[39] = locus YKL101W, strain HSL1, stronger effect = lower value
[40] = locus YKL193C, strain SDS22, stronger effect = lower value
[41] = locus YKL203C, strain TOR2, stronger effect = lower value
[42] = locus YLR113W, strain HOG1, stronger effect = lower value
[43] = locus YLR133W, strain CKI1, stronger effect = lower value
[44] = locus YLR403W, strain SFP1, stronger effect = lower value
[45] = locus YML070W, strain DAK1, stronger effect = lower value
[46] = locus YMR001C, strain CDC5, stronger effect = lower value
[47] = locus YMR205C, strain PFK2 (second series), stronger effect = lower value
[48] = locus YMR277W, strain FCP1, stronger effect = lower value
[49] = locus YNL006W, strain LST8, stronger effect = lower value
[50] = locus YNL020C, strain ARK1, stronger effect = lower value
[51] = locus YNL161W, strain CBK1, stronger effect = lower value
[52] = locus YNL183C, strain NPR1, stronger effect = lower value
[53] = locus YNL207W, strain RIO2, stronger effect = lower value
[54] = locus YNL222W, strain SSU72, stronger effect = lower value
[55] = locus YNL307C, strain MCK1 (second series), stronger effect = lower value
[56] = locus YOL078W, strain AVO1, stronger effect = lower value
[57] = locus YOL136C, strain PFK27, stronger effect = lower value
[58] = locus YOR061W, strain CKA2, stronger effect = lower value
[59] = locus YOR119C, strain RIO1, stronger effect = lower value
[60] = locus YOR231W, strain MKK1, stronger effect = lower value
[61] = locus YOR329C, strain SCD5, stronger effect = lower value
[62] = locus YPL031C, strain PHO85, stronger effect = lower value
[63] = locus YPL153C, strain RAD53, stronger effect = lower value
[64] = locus YPL204W, strain HRR25, stronger effect = lower value
[65] = locus YPL209C, strain IPL1, stronger effect = lower value
[66] = locus YPL256C, strain CLN2, stronger effect = lower value
[67] = locus YPR025C, strain CCL1, stronger effect = lower value
[68] = locus YPR106W, strain ISR1, stronger effect = lower value
[69] = locus YPR111W, strain DBF20, stronger effect = lower value
[70] = strain NNK1, stronger effect = lower value
[71] = strain TSCII, stronger effect = lower value

Measured: normalized growth

Oc1ccc(N=Nc2ccccn2)c(O)c1
active: [1] 0.0954 | [2] 0.0926 | [3] 0.0984 | [4] 0.0929 | [5] 0.0967 | [6] 0.0946 | [7] 0.0969 | [8] 0.103 | [9] 0.0995 | [10] 0.0971 | [11] 0.0962 | [12] 0.0928 | [13] 0.0989 | [14] 0.0953 | [15] 0.102 | [16] 0.108 | [17] 0.103 | [18] 0.0975 | [19] 0.0955 | [20] 0.0966 | [21] 0.0923 | [22] 0.0968 | [23] 0.0983 | [24] 0.121 | [25] 0.0944 | [26] 0.116 | [27] 0.12 | [28] 0.125 | [29] 0.00344 | [30] 0.0967 | [31] 0.104 | [32] 0.102 | [33] 0.0922 | [34] 0.0883 | [35] 0.0985 | [36] 0.114 | [37] 0.113 | [38] 0.101 | [39] 0.0988 | [40] 0.0969 | [41] 0.102 | [42] 0.153 | [43] 0.0924 | [44] 0.00522 | [45] 0.103 | [46] 0.095 | [47] 0.0981 | [48] 0.0981 | [49] 0.1 | [50] 0.0963 | [51] 0.0956 | [52] 0.123 | [53] 0.0923 | [54] 0.0956 | [55] 0.0988 | [56] 0.0959 | [57] 0.0997 | [58] 0.097 | [59] 0.108 | [60] 0.118 | [61] 0.0939 | [62] 0.101 | [63] 0.1 | [64] 0.102 | [65] 0.0941 | [66] 0.155 | [67] 0.0983 | [68] 0.0922 | [69] 0.103 | [70] 0.0965 | [71] 0.0967

COc1cc(CC/C(C)=N\O)ccc1OCc1ccc(Cl)c(Cl)c1
active: [26] 0.831 | [42] 0.816
inactive: [1] 0.973 | [2] 0.964 | [3] 0.97 | [4] 0.96 | [5] 0.975 | [6] 0.963 | [7] 0.959 | [8] 0.975 | [9] 0.947 | [10] 0.983 | [11] 0.818 | [12] 0.971 | [13] 0.968 | [14] 0.973 | [15] 0.868 | [16] 0.767 | [17] 0.864 | [18] 0.968 | [19] 0.968 | [20] 0.968 | [21] 0.808 | [22] 0.983 | [23] 0.862 | [24] 0.881 | [25] 0.824 | [27] 0.871 | [28] 0.883 | [29] 0.869 | [30] 0.962 | [31] 0.849 | [32] 0.916 | [33] 0.823 | [34] 0.969 | [35] 0.786 | [36] 0.867 | [37] 0.934 | [38] 0.865 | [39] 0.852 | [40] 0.968 | [41] 0.932 | [43] 0.875 | [44] 0.865 | [45] 0.82 | [46] 0.967 | [47] 0.877 | [48] 0.968 | [49] 0.975 | [50] 0.851 | [51] 0.973 | [52] 0.885 | [53] 0.965 | [54] 0.969 | [55] 0.845 | [56] 0.978 | [57] 0.84 | [58] 0.818 | [59] 0.931 | [60] 0.842 | [61] 0.972 | [62] 0.858 | [63] 0.833 | [64] 0.873 | [65] 0.968 | [66] 0.893 | [67] 0.98 | [68] 0.968 | [69] 0.962 | [70] 0.953 | [71] 0.97
